A number with no mark means an inactive call. Activity calls are given as the source filed them. How the calls were made is not given here.
Potency means the concentration at half of the fitted maximal effect.

For the assay, the system named is HIV-1 nucleocapsid protein NCp7 (binding to TG oligonucleotide). Kind of assay: HIV Nucleocapsid (AID 346).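 Further: potency is for inhibitors that block NC binding and lower polarization.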 Conditions: HIV-1 NC / fluorescein-TGTGTGTG probe, fluorescence polarization. Summed up:
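Reagents dispensed (10 nM TG4xF, 100 nM HIV-1 NC), plates spun, compounds pin-transferred, then incubated 1 hr at room temperature before FP imaging. Buffer: Hepes pH 7.5, 250mM NaCl, 1uM ZnCl2, 100 uM TCEP, 5 mM 2-mercaptoethanol.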
`Cc1ccccc1-c1cc(NCCN2CCOCC2)ncn1`: the Potency is above 20 µM.

As to `CC(=O)N1CCC2(CCN(Cc3cc(C(F)(F)F)cc(C(F)(F)F)c3)CC2)CC1`, the Potency was above 20 µM.

As to `CN(C)Cc1ccccc1-c1cncnc1NCc1cccnc1`, the Potency is above 20 µM.

On to `O=C(c1ccncc1)N1CCC2(CC1)CCN(c1ccccc1)CC2`, for which the Potency is above 20 µM.

As for `O=c1c(CCc2ccccc2)nc2cnc(Oc3ccccc3)nc2n1C[C@H]1CCCO1`, the Potency was above 20 µM.

Take `COCCNc1cc(-c2ccccc2C)ncn1`: the Potency was above 20 µM.

On to `Cn1c(=O)cnc2cnc(Oc3ccccc3)nc21`, for which the Potency is above 20 µM.

`COCC(=O)N1CCC2(CC1)CCN(C(=O)Nc1cccc(C#N)c1)CC2`: the Potency is above 20 µM.

Turning to `O=c1c(-c2ccc(F)cc2)nc2cnc(N3CCOCC3)nc2n1C1CC1`, the Potency was above 20 µM.

As for `N#CCCn1c(=O)c(-c2cccs2)nc2cnc(Nc3ccccc3)nc21`, the Potency is above 20 µM.

Take `COc1ccc(Oc2ncc3ncc(=O)n(CCC#N)c3n2)cc1`: the Potency is above 20 µM.

In the case of `O=C(c1csnn1)N1CCC[C@@]2(CCN(c3cccc(-c4ccccc4)c3)C2)C1`, the Potency was above 20 µM.

Take `Cn1cccc1C(=O)N1CCC2(CCCN(C(=O)Nc3ccccc3)C2)CC1`: the Potency is above 20 µM.

As for `COCC(=O)N1CCC2(CCN(Cc3ccccc3)CC2)CC1`, the Potency is above 20 µM.

Regarding `N#Cc1ccc(CN2CCCC3(CCN(C(=O)c4ccncc4)CC3)C2)cc1`, the Potency is above 20 µM.

Take `CC(=O)NCCNc1nc(-c2ccc(C(=O)N(C)C)cc2)nc2ccccc12`: the Potency is above 20 µM.

For the compound `COc1cccc(Cn2c(=O)c(C)nc3cnc(Nc4cccc(OC)c4)nc32)c1`, the Potency is above 20 µM.

For the compound `COc1ccc2[nH]cc(CCNc3nc(-c4cccnc4)nc4ccccc34)c2c1`, the Potency is above 20 µM.

Regarding `CN(C)c1ccc(-c2cncnc2NCc2ccccc2)cc1`, the Potency is above 20 µM.

With `O=C(Nc1ccccc1)N1CCCC2(CCN(C(=O)c3cnccn3)CC2)C1`, the Potency was above 20 µM.

`COc1cccc(Nc2ncc3ncc(=O)n(Cc4ccc(F)cc4)c3n2)c1`: the Potency was above 20 µM.

Turning to `COc1cccc(Cn2c(=O)cnc3cnc(Nc4ccccc4)nc32)c1`, the Potency is 4.95 µM (active).

`COC(=O)N1CCC2(CCCN(C(c3ccccc3)c3ccccc3)C2)CC1`: the Potency was above 20 µM.

In the case of `O=c1c(-c2ccccc2)nc2cnc(Oc3cccc(Cl)c3)nc2n1C[C@H]1CCCO1`, the Potency is above 20 µM.

As to `COc1ccc(-c2nc3cnc(N4CCNCC4)nc3n(CCc3ccccc3)c2=O)cc1`, the Potency was above 20 µM.

Regarding `CS(=O)(=O)Nc1cccc(-c2nc(NCc3ccccc3)c3ccccc3n2)c1`, the Potency was above 20 µM.

`O=C(c1ccco1)N1CCC2(CC1)CCN(c1ccncc1)CC2`: the Potency was above 20 µM.

`CCNc1ncc2nc(CCc3ccccc3)c(=O)n(C[C@H]3CCCO3)c2n1`: the Potency is above 20 µM.

In the case of `CN(Cc1ccco1)c1ncnc2ccc(-c3ccoc3)cc12`, the Potency was above 20 µM.

With `COc1cccc(-c2nc(N(C)C)c3ccccc3n2)c1`, the Potency is above 20 µM.

Take `COCCn1c(=O)c(-c2ccc(Cl)cc2)nc2cnc(Nc3ccccc3)nc21`: the Potency is above 20 µM.

Regarding `Cn1cccc1C(=O)N1CCC2(CCCN(Cc3ccccc3)C2)CC1`, the Potency was above 20 µM.

In the case of `FC(F)(F)c1ccccc1-c1ccc2ncnc(NCc3cccnc3)c2c1`, the Potency was above 20 µM.

As for `COc1cccc(Cn2c(=O)c(-c3cccs3)nc3cncnc32)c1`, the Potency is above 20 µM.

Consider `Cc1cccc(CNc2ncncc2-c2cccc(NS(C)(=O)=O)c2)c1`, for which the Potency was above 20 µM.

As for `COCC(=O)N1CCC[C@@]2(CCN(C(=O)Nc3cccc(C#N)c3)C2)C1`, the Potency was above 20 µM.

On to `CN(C)c1ncc2nc(-c3cccs3)c(=O)n(CCC#N)c2n1`, for which the Potency is 0.319 µM (active).

Regarding `N#Cc1ccc(CN2CC[C@@]3(CCCN(C(=O)c4cnccn4)C3)C2)cc1`, the Potency was above 20 µM.

On to `O=C(c1cnccn1)N1CCC2(CC1)CCN(c1cccc(-c3ccccc3)c1)CC2`, for which the Potency is above 20 µM.

Regarding `COc1ccc2[nH]cc(CCNc3nc(-c4ccccc4OC)nc4ccccc34)c2c1`, the Potency was above 20 µM.

Values taken from PubChem BioAssay (NCATS).
